From article PMC4336329 (PLoS ONE, 2015)
Hit rate of the full screen: of about 310,000 compounds, about 14,000 (4.5%) showed an effect of 50% or more. Effects have a minus sign here. This excerpt belongs to a sample that is enriched for strong results.
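Further: peak tail current of the secondary pulse compared with the same well before compound.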

What follows are compounds tested against human ether-à-go-go-related gene (hERG) potassium channel (human, UniProt Q12809) (assay: primary screen, population patch clamp on CHO cells stably expressing hERG; higher = less effect of the substance).
human ether-à-go-go-related gene (hERG) potassium channel, sequence (Q12809 whole entry, looked up): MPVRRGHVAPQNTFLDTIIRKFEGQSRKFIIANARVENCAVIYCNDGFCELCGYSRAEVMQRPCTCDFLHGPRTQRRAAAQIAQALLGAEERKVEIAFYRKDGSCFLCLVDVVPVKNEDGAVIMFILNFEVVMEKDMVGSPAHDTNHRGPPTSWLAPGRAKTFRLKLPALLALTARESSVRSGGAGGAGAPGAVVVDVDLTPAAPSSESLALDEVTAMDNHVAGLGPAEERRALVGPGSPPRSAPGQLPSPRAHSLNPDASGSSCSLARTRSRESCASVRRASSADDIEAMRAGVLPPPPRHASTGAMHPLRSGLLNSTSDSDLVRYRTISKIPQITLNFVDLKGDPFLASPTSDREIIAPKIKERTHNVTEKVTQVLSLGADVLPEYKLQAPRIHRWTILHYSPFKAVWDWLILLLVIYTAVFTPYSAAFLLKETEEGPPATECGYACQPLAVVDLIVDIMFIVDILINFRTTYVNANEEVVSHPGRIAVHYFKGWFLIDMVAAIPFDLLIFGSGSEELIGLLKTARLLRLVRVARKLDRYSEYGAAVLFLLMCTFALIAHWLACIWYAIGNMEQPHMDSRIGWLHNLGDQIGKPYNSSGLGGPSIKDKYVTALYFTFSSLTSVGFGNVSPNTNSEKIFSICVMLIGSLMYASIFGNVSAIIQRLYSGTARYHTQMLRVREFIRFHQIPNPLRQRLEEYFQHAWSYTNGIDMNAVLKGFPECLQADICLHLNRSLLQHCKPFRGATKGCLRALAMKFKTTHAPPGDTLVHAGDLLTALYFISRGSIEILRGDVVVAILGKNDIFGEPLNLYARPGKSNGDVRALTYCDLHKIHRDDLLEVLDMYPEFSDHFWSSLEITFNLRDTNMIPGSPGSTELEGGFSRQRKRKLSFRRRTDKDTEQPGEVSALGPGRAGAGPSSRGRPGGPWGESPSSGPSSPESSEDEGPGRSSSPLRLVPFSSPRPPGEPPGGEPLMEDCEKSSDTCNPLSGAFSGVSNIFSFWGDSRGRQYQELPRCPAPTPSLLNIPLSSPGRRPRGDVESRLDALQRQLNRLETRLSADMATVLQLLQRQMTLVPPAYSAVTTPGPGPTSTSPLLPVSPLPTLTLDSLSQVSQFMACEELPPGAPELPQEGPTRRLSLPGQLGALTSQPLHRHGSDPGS
`C=CCn1c(=N)n(CC(O)c2ccco2)c2ccccc21.Cl` (stereo not shown) was tested, and the “hERG current change (%, negative = inhibition) at 10uM” value was -23.1%.
For `C=C(C)c1cccc(C(C)(C)NC(=O)N2CCN(c3ncccn3)CC2)c1`, the “hERG current change (%, negative = inhibition) at 10uM” value was 0.0429%.
`COc1ccc(C2CC(c3cccs3)=NN2C(=O)CN2CCCCC2)cc1` (stereo not shown) was tested, and the “hERG current change (%, negative = inhibition) at 10uM” value was -71.9%.
For `CCCCn1nc(C(=O)N2CCc3ccccc32)c2ccccc2c1=O`, the “hERG current change (%, negative = inhibition) at 10uM” value was -28.4%.
For `CCN(CC)CCOC(=O)c1ccc(N)cc1.Cl`, the “hERG current change (%, negative = inhibition) at 10uM” value was 2.06%.
In the case of `CC(NC(=O)C1=CC=CN2CCS(=O)(=O)N=C12)c1ccc(Cl)cc1Cl` (stereo not shown), the “hERG current change (%, negative = inhibition) at 10uM” value is reported as -57.9%.
`COc1ccc(CCCc2nnc(SCC(=O)Nc3ccc(OC)cc3)o2)cc1` was tested, and the “hERG current change (%, negative = inhibition) at 10uM” value was 17.7%.
For `C/C=C/C1=CC(=O)C[C@H](c2ccc(Cl)cc2)C1`, the “hERG current change (%, negative = inhibition) at 10uM” value was -63.9%.
`NC(=O)Cn1c(=O)n(CCc2ccccc2)c(=O)c2c3c(sc21)CCCC3` was tested, and the “hERG current change (%, negative = inhibition) at 10uM” value was -15%.
`Cc1ccc2c(CC(=O)OCc3cc(=O)n4c(n3)sc3ccccc34)coc2c1` was tested, and the “hERG current change (%, negative = inhibition) at 10uM” value was 5.05%.
For `CCN1C(=O)N[C@@H](c2cccc(C(F)(F)F)c2)[C@@H](C(=O)OC)[C@H]1C`, the “hERG current change (%, negative = inhibition) at 10uM” value was -19%.
In the case of `CCN(CC(=O)NCc1ccc(Cl)cc1)CC(=O)NC1(C#N)CCCC1`, the “hERG current change (%, negative = inhibition) at 10uM” value is reported as -19.2%.
With `COc1ccc(NC(=O)CSc2nc3ccccc3c(=O)n2CCC(=O)N2CCCCC2)cc1` the “hERG current change (%, negative = inhibition) at 10uM” value was -69.2%.
For `CCCOC(=O)c1c(NC(=O)C2C3C=CC(C3)C2C(=O)O)sc2c1CCC(C)C2` (stereo not shown), the “hERG current change (%, negative = inhibition) at 10uM” value was -59.3%.
For `CC(C)OC(=O)c1ccc(OC(=O)c2cccnc2)cc1`, the “hERG current change (%, negative = inhibition) at 10uM” value was 12.5%.
With `Cc1ccc(-c2noc(C3CCCN(C(=O)c4cccc([N+](=O)[O-])c4)C3)n2)o1` (stereo not shown) the “hERG current change (%, negative = inhibition) at 10uM” value was -65%.
For `COc1ccccc1NC=C1C(=O)OC(C)(C)OC1=O`, the “hERG current change (%, negative = inhibition) at 10uM” value was -24%.
In the case of `COc1ccccc1-c1cc(C(=O)Nc2c(C)n(C)n(-c3ccccc3)c2=O)no1`, the “hERG current change (%, negative = inhibition) at 10uM” value is reported as -34.9%.
In the case of `Cl.c1ccc2c(Nc3ccc4c(c3)OCCO4)c3c(nc2c1)CCC3`, the “hERG current change (%, negative = inhibition) at 10uM” value is reported as -52.3%.
In the case of `CCC1CCCCN1CCCNC(=O)CNC(=O)c1nn(-c2ccc(OC)cc2)c(=O)c2ccccc12` (stereo not shown), the “hERG current change (%, negative = inhibition) at 10uM” value is reported as -31.9%.
For `Fc1cccc(NC(=S)Nc2ccc(Br)cc2)c1`, the “hERG current change (%, negative = inhibition) at 10uM” value was 10.3%.
For `Cc1ccccc1OCC(O)Cn1c(=N)n(Cc2ccccc2)c2ccccc21.Cl` (stereo not shown), the “hERG current change (%, negative = inhibition) at 10uM” value was -73%.
For `Cc1c(C(=O)Nc2cc(S(=O)(=O)N3CCOCC3)ccc2N2CCN(C)CC2)oc2ccccc12`, the “hERG current change (%, negative = inhibition) at 10uM” value was -10.8%.
With `CN(Cc1nc2ccccc2n1C)S(=O)(=O)c1ccc(Cl)cc1` the “hERG current change (%, negative = inhibition) at 10uM” value was 3.21%.
In the case of `COc1ccc(-c2noc(CCC(=O)NCCCN3CCC(Cc4ccccc4)CC3)n2)cc1`, the “hERG current change (%, negative = inhibition) at 10uM” value is reported as -80.7%.
With `Cc1nc(N(C)Cc2ccccc2)c2c(C)c(C)sc2n1` the “hERG current change (%, negative = inhibition) at 10uM” value was -14.8%.
With `O=C(CNC(c1ccccc1)c1ccccc1)Nc1cc([N+](=O)[O-])ccc1Cl` the “hERG current change (%, negative = inhibition) at 10uM” value was 10.7%.
With `O=C(Nc1cccc(S(=O)(=O)N2CCOCC2)c1)[C@@H]1CCCN1S(=O)(=O)c1ccc(Cl)cc1` the “hERG current change (%, negative = inhibition) at 10uM” value was -62.8%.
In the case of `Clc1cccc(Oc2cnc3ccccc3n2)c1`, the “hERG current change (%, negative = inhibition) at 10uM” value is reported as -25.8%.
In the case of `O=C(CN1CCN(c2ccc(F)cc2)CC1)Nc1ccc(S(=O)(=O)N2CCOCC2)cc1`, the “hERG current change (%, negative = inhibition) at 10uM” value is reported as 0.845%.
With `CC1(C)Cc2c(cnn2-c2ccc(F)cc2)C(NC(=O)C(C)(C)O)C1` (stereo not shown) the “hERG current change (%, negative = inhibition) at 10uM” value was -0.859%.
With `O=C(CN1CC[n+]2c(-c3cccs3)csc21)c1ccc(-c2ccccc2)cc1.[Br-]` the “hERG current change (%, negative = inhibition) at 10uM” value was -54.3%.
For `O=C(CSc1nnc(-c2ccncc2)n1Cc1ccco1)c1ccc(Cl)cc1`, the “hERG current change (%, negative = inhibition) at 10uM” value was -46%.
`COc1ccccc1C(CC(=O)Nc1ccc(Cl)cc1)c1ccc(OC(C)C)cc1` (stereo not shown) was tested, and the “hERG current change (%, negative = inhibition) at 10uM” value was 1.17%.
For `Fc1ccccc1C1c2[nH]c3ccccc3c2CCN1CCCn1cccn1` (stereo not shown), the “hERG current change (%, negative = inhibition) at 10uM” value was -46.4%.
`Cc1ccc(OCC(=O)NNC(=S)NC(=O)C2CC2)c(C)c1` was tested, and the “hERG current change (%, negative = inhibition) at 10uM” value was 23.2%.
`C=CCN(CC=C)C(=S)NC(=O)c1ccc(OC)c(Br)c1` was tested, and the “hERG current change (%, negative = inhibition) at 10uM” value was 5.1%.
With `CCCC(=O)Nc1nnc(-c2ccccc2)o1` the “hERG current change (%, negative = inhibition) at 10uM” value was 7.03%.
`CCCn1c(O)c(CN2CCCCC2)c(C)c(C#N)c1=O` was tested, and the “hERG current change (%, negative = inhibition) at 10uM” value was 15.5%.
`N#C/C(=C\c1cccc([N+](=O)[O-])c1)C(=O)Nc1cccnc1` was tested, and the “hERG current change (%, negative = inhibition) at 10uM” value was 21.3%.
`COC(=O)c1c(C)nc(C)c(C(=O)OC)c1-c1ccc(OC)cc1` was tested, and the “hERG current change (%, negative = inhibition) at 10uM” value was -7.69%.
`Cc1ccccc1C(=O)N1CCN(c2ccc([N+](=O)[O-])c(NCc3cccnc3)c2)CC1` was tested, and the “hERG current change (%, negative = inhibition) at 10uM” value was -27%.
With `CC(C)(C)c1ccc(-c2conc2N)cc1` the “hERG current change (%, negative = inhibition) at 10uM” value was 5.58%.
In the case of `Cc1cc(C)nc(Oc2ccc(Br)cc2Br)n1`, the “hERG current change (%, negative = inhibition) at 10uM” value is reported as 19.1%.
In the case of `CCCNC(=O)c1cc2ccccc2c(=O)o1`, the “hERG current change (%, negative = inhibition) at 10uM” value is reported as 10.8%.
For `O=C(CSc1ncnc2c1nnn2Cc1ccc(F)cc1)NC1CCCCC1`, the “hERG current change (%, negative = inhibition) at 10uM” value was 11.8%.
`COc1ccccc1N1CCN(S(=O)(=O)c2cn(C)nc2C)CC1` was tested, and the “hERG current change (%, negative = inhibition) at 10uM” value was -2.6%.
`CCOC(=O)C1CCN(C(=O)C2CCN(c3nn4c(=O)cc(C)nc4s3)CC2)CC1` was tested, and the “hERG current change (%, negative = inhibition) at 10uM” value was 3.2%.
`Cc1cccc(C(=O)NNS(=O)(=O)c2ccc(F)cc2)c1` was tested, and the “hERG current change (%, negative = inhibition) at 10uM” value was 8.24%.
In the case of `Cl.O=C(/C=C/c1cn(-c2ccccc2)nc1-c1ccc2c(c1)OCCO2)NCCCN1CCOCC1`, the “hERG current change (%, negative = inhibition) at 10uM” value is reported as -5.65%.
With `Cc1noc(C)c1S(=O)(=O)Nc1ccc(C(=O)N2CCC(C)CC2)cc1` the “hERG current change (%, negative = inhibition) at 10uM” value was -4.35%.
For `CCc1n[nH]c(=S)n1N=C1CCC(C)CC1` (stereo not shown), the “hERG current change (%, negative = inhibition) at 10uM” value was 19.1%.
In the case of `Cc1c(/C=N/NC(=O)c2ccc(Br)o2)cnn1C`, the “hERG current change (%, negative = inhibition) at 10uM” value is reported as 21%.
For `CC(C)S(=O)(=O)C1=NSC2=NC(=O)/C(=C\c3ccc(OC(=O)c4ccco4)cc3)C(=N)N21`, the “hERG current change (%, negative = inhibition) at 10uM” value was 12.8%.
With `O=C1CCN(CCc2ccccc2)CCN1CCSc1ccc(Br)cc1` the “hERG current change (%, negative = inhibition) at 10uM” value was -80.1%.
`Cc1ccc(S(=O)(=O)Nc2ccccc2C(=O)Nc2nc(-c3ccc(F)cc3)cs2)cc1` was tested, and the “hERG current change (%, negative = inhibition) at 10uM” value was 9.22%.
With `Cl.c1ccc2c(c1)CC(N1CCCCC1)c1ccccc1S2` (stereo not shown) the “hERG current change (%, negative = inhibition) at 10uM” value was 9.15%.
`CCC(C)N1C(=O)N(C)C2NC(=O)NC21` (stereo not shown) was tested, and the “hERG current change (%, negative = inhibition) at 10uM” value was -2.9%.
